PubChem BioAssay (NCI)
Compounds without any hit were thinned out: in the full panel of roughly 83,000, 20% have a hit.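 Activity criterion: percent growth below 10, measured after cells in 96-well plates were exposed to a single compound concentration for 48 hours.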 Calls of active or inactive are those of the source.

Experiments:
Experiment in all cases: NCI-60 one-dose screen, 48 h (100 = growth as untreated, 0 = no growth, -100 = all killed)
Conditions in all cases: 10 µM unless noted
NCI-H23 lung = system: NCI-H23 lung
NCI-H226 lung = system: NCI-H226 lung
NCI-H322M lung = system: NCI-H322M lung
HOP-62 NSCLC = system: HOP-62 NSCLC
NCI-H460 lung = system: NCI-H460 lung
HOP-92 NSCLC = system: HOP-92 NSCLC
NCI-H522 lung = system: NCI-H522 lung
A549/ATCC NSCLC = system: A549/ATCC NSCLC
786-0 renal = system: 786-0 renal
COLO 205 colon = system: COLO 205 colon

Measured: growth

C/C=C/C=C1\C[C@H]2CO[C@H](O2)C1=O
inactive: NCI-H23 lung 93.9% | NCI-H226 lung 94.9% | NCI-H322M lung 93.7% | HOP-62 NSCLC 96.9% | NCI-H460 lung 104% | HOP-92 NSCLC 96.4% | NCI-H522 lung 95.6% | A549/ATCC NSCLC 98.2% | 786-0 renal 102% | COLO 205 colon 117%

COc1ccc(/C=N/Nc2nc(N/N=C/c3ccc(OC)cc3O)nc(N3CCOCC3)n2)c(O)c1
inactive: NCI-H23 lung 86.3% | NCI-H226 lung 69.4% | NCI-H322M lung 59.7% | HOP-62 NSCLC 64.8% | NCI-H460 lung 23.5% | HOP-92 NSCLC 88.6% | NCI-H522 lung 80.9% | A549/ATCC NSCLC 53% | 786-0 renal 14.7% | COLO 205 colon 63.5%

C=C(C)C(=O)O[C@H]1C[C@@]2(C)OC(=CC2=O)[C@H](C)[C@H](O)[C@H]2OC(=O)C(=C)[C@@H]21
inactive: NCI-H23 lung 58.4% | NCI-H226 lung 92.2% | NCI-H322M lung 93.8% | HOP-62 NSCLC 93.5% | NCI-H460 lung 93.3% | HOP-92 NSCLC 69.7% | A549/ATCC NSCLC 94.7% | 786-0 renal 64.2% | COLO 205 colon 13.6%
active: NCI-H522 lung -67.6%

O=S(=O)(Nc1ccc(C2CC2)cc1)c1ccc(-c2cnc(C3CC3)o2)cc1
inactive: NCI-H23 lung 73.9% | NCI-H226 lung 74.9% | NCI-H322M lung 92.3% | HOP-62 NSCLC 62.2% | NCI-H460 lung 73.2% | HOP-92 NSCLC 77.3% | NCI-H522 lung 59.6% | A549/ATCC NSCLC 62.2% | 786-0 renal 88.5% | COLO 205 colon 88.9%

COCCOc1ccc(-c2csc(NC(C)=O)n2)cc1NS(=O)(=O)c1cccc2c(N(C)C)cccc12
inactive: NCI-H23 lung 104% | NCI-H226 lung 84.9% | NCI-H322M lung 92.6% | HOP-62 NSCLC 102% | NCI-H460 lung 100% | HOP-92 NSCLC 58.6% | NCI-H522 lung 85.2% | A549/ATCC NSCLC 98.3% | 786-0 renal 95.8% | COLO 205 colon 94.5%

COc1ccc2c(c1)c(-c1nnc(N)nc1-c1cn(C)c3ccccc13)cn2C
inactive: NCI-H23 lung 92.4% | NCI-H226 lung 86.5% | NCI-H322M lung 90.4% | HOP-62 NSCLC 89.1% | NCI-H460 lung 99.5% | HOP-92 NSCLC 97.9% | NCI-H522 lung 85% | A549/ATCC NSCLC 95.8% | 786-0 renal 90.7% | COLO 205 colon 104%

Brc1cccc(/C=N/Nc2nc(N/N=C/c3cccc(Br)c3)nc(N3CCOCC3)n2)c1
inactive: NCI-H23 lung 43.1% | NCI-H226 lung 43.3% | NCI-H322M lung 52.8% | HOP-62 NSCLC 52.3% | NCI-H460 lung 41.2% | HOP-92 NSCLC 63.8% | NCI-H522 lung 33.6% | A549/ATCC NSCLC 42.6% | 786-0 renal 24.5% | COLO 205 colon 23.8%

CC(=O)NC(C)(C)C(=O)N1CCC[C@H]1C(=O)NC(C)(C)C(=O)N[C@@H](C)C(=O)NC(C)(C)C(=O)NC(C)(C)C(=O)N[C@@H](CCC(N)=O)C(=O)NC(C)(C)C(=O)N[C@H](C(=O)NC(C)(C)C(=O)NCC(=O)N[C@@H](CC(C)C)C(=O)NC(C)(C)C(=O)N1CCC[C@H]1C(=O)N[C@H](C(=O)NC(C)(C)C(=O)NC(C)(C)C(=O)N[C@@H](CCC(N)=O)C(=O)N[C@@H](CCC(N)=O)C(=O)N[C@H](CO)Cc1ccccc1)C(C)C)C(C)C
active: HOP-92 NSCLC -10.1% [4.25 µM] | COLO 205 colon -25.1% [4.25 µM]
inactive: NCI-H23 lung 21.1% [4.25 µM] | NCI-H226 lung 29.8% [4.25 µM] | NCI-H322M lung 71.1% [4.25 µM] | HOP-62 NSCLC 41% [4.25 µM] | NCI-H460 lung 29.9% [4.25 µM] | NCI-H522 lung 10.6% [4.25 µM] | A549/ATCC NSCLC 26.7% [4.25 µM] | 786-0 renal 80.5% [4.25 µM]

CS(=O)(=O)c1nccc(-c2c(-c3ccc(F)c(OCCc4ccccc4)c3)nc3sccn23)n1
active: NCI-H322M lung -26.9% | NCI-H522 lung -12.5%
inactive: NCI-H23 lung 100% | NCI-H226 lung 89.2% | HOP-62 NSCLC 103% | NCI-H460 lung 28.8% | HOP-92 NSCLC 50.1% | A549/ATCC NSCLC 99% | 786-0 renal 98.2% | COLO 205 colon 112%

Cc1cc(O)c2c(c1)C(=O)C(c1c(C)cc3c(c1O)C(=O)C=CC3=O)=CC2=O
active: NCI-H522 lung -36.9% | COLO 205 colon -19.3%
inactive: NCI-H23 lung 89.9% | NCI-H226 lung 97.7% | NCI-H322M lung 110% | HOP-62 NSCLC 98.6% | NCI-H460 lung 109% | HOP-92 NSCLC 108% | A549/ATCC NSCLC 98.6% | 786-0 renal 37.4%

O=C(CN1C(=O)CSC1=O)Nc1ccc(C(=O)/C=C/c2cc3ccccc3nc2Cl)cc1
inactive: NCI-H23 lung 68.4% | NCI-H226 lung 89.1% | NCI-H322M lung 96.1% | HOP-62 NSCLC 97.5% | NCI-H460 lung 85.7% | HOP-92 NSCLC 94.4% | NCI-H522 lung 66.9% | A549/ATCC NSCLC 78.2% | 786-0 renal 73.3% | COLO 205 colon 111%

O=C1NC(=O)c2c1c1c3ccccc3ccc1c1[nH]c3ccccc3c21
active: HOP-62 NSCLC 1.2% | NCI-H460 lung 6.41%
inactive: NCI-H23 lung 15.8% | NCI-H226 lung 12.2% | NCI-H322M lung 19.4% | HOP-92 NSCLC 35.9% | NCI-H522 lung 11.3% | A549/ATCC NSCLC 23.5% | 786-0 renal 18.6% | COLO 205 colon 28.8%

C#C[C@]1(O)CC[C@H]2[C@@H]3CC=C4c5sc(Nc6nc(C)cc(OC)n6)nc5CC[C@]4(C)[C@H]3CC[C@@]21C
inactive: NCI-H23 lung 71.9% | NCI-H226 lung 71% | NCI-H322M lung 92.9% | HOP-62 NSCLC 40% | NCI-H460 lung 21.9% | HOP-92 NSCLC 43.9% | NCI-H522 lung 88.1% | A549/ATCC NSCLC 53.9% | COLO 205 colon 78.5%
active: 786-0 renal -4.27%

N/C(=N\c1nc2c(Cl)cccc2s1)C(Cl)(Cl)Cl
active: NCI-H322M lung 0.236%
inactive: NCI-H23 lung 93.2% | NCI-H226 lung 107% | HOP-62 NSCLC 40.8% | NCI-H460 lung 24.2% | HOP-92 NSCLC 64.3% | NCI-H522 lung 89.1% | A549/ATCC NSCLC 30% | 786-0 renal 90.9% | COLO 205 colon 51.9%

Cc1cc(NS(=O)(=O)c2ccc(-c3cnc(C4CC4)o3)cc2)ccc1I
inactive: NCI-H23 lung 37.7% | NCI-H226 lung 57.8% | NCI-H322M lung 45.8% | HOP-62 NSCLC 43.8% | NCI-H460 lung 22.2% | HOP-92 NSCLC 62.4% | NCI-H522 lung 30.6% | A549/ATCC NSCLC 48.1% | 786-0 renal 46.3% | COLO 205 colon 22.9%

COCCOc1ccc(-c2csc(NC(=O)CN3CCN(CCO)CC3)n2)cc1NS(=O)(=O)c1cccc2c(N(C)C)cccc12
inactive: NCI-H23 lung 78% | NCI-H226 lung 70.9% | NCI-H322M lung 68.4% | HOP-62 NSCLC 81% | NCI-H460 lung 98.2% | HOP-92 NSCLC 13.3% | NCI-H522 lung 24.1% | A549/ATCC NSCLC 92% | 786-0 renal 37.1% | COLO 205 colon 69.8%

COc1ccc(N2C(=O)c3cc(OC)c(OC)cc3NC2SCc2ccccc2)cc1 (stereo not drawn)
inactive: NCI-H23 lung 107% | NCI-H226 lung 102% | NCI-H322M lung 104% | HOP-62 NSCLC 107% | NCI-H460 lung 122% | HOP-92 NSCLC 112% | NCI-H522 lung 95.2% | A549/ATCC NSCLC 110% | 786-0 renal 117% | COLO 205 colon 109%

Cc1ccc(/C=C/c2nn3c(-c4ccco4)nnc3s2)cc1
inactive: NCI-H23 lung 104% | NCI-H226 lung 100% | NCI-H322M lung 94% | HOP-62 NSCLC 114% | NCI-H460 lung 99.9% | HOP-92 NSCLC 107% | NCI-H522 lung 94.4% | A549/ATCC NSCLC 97.8% | 786-0 renal 88.4% | COLO 205 colon 102%

Nc1nc(N)c2c(n1)NC(c1ccccc1)CC(c1ccc(Nc3nc(NCCO)nc(Nc4ccc(Cl)cc4)n3)cc1)=N2 (stereo not drawn)
inactive: NCI-H23 lung 41.2% | NCI-H226 lung 91.9% | NCI-H322M lung 63.2% | NCI-H522 lung 41% | A549/ATCC NSCLC 75.7% | COLO 205 colon 80.8%
active: HOP-62 NSCLC -69.6% | NCI-H460 lung -80.3% | HOP-92 NSCLC -79.1% | 786-0 renal -86%

CCNC(=O)Oc1ccc(/C(=C(/C)c2ccccc2)c2ccc(OCCN3CCCC3)cc2)cc1
inactive: NCI-H23 lung 74.6% | NCI-H226 lung 96.6% | NCI-H322M lung 93.2% | HOP-62 NSCLC 89.9% | NCI-H460 lung 76.2% | HOP-92 NSCLC 61.9% | NCI-H522 lung 83.3% | A549/ATCC NSCLC 74.9% | 786-0 renal 36.7% | COLO 205 colon 75.5%

CNC(=O)c1cc(Oc2ccc3nc(NC(=O)c4ccc(CN5CCCN(C)CC5)c(C(F)(F)F)c4)sc3c2)ccn1
active: NCI-H460 lung 5.57% | NCI-H522 lung -56.6% | 786-0 renal -76.3% | COLO 205 colon -64.4%
inactive: NCI-H23 lung 23% | NCI-H226 lung 82.9% | NCI-H322M lung 32.2% | HOP-62 NSCLC 11.5% | HOP-92 NSCLC 37.7% | A549/ATCC NSCLC 39.9%

O=C(CN1CCN(c2cc(=O)n(-c3ccccc3)c3ccccc23)CC1)Nc1ccc([N+](=O)[O-])cc1
inactive: NCI-H23 lung 82.5% | NCI-H226 lung 83.5% | NCI-H322M lung 88.1% | HOP-62 NSCLC 95.1% | NCI-H460 lung 94.3% | HOP-92 NSCLC 76.5% | NCI-H522 lung 82.5% | A549/ATCC NSCLC 95.1% | 786-0 renal 90.5% | COLO 205 colon 107%

O=C(Nc1cc(Cl)cc(Cl)c1)Nc1nc2ccc([N+](=O)[O-])cc2s1
active: NCI-H23 lung -37.7% | NCI-H226 lung -9.83% | NCI-H322M lung 9.2% | HOP-62 NSCLC -4.21% | NCI-H460 lung 1.08% | HOP-92 NSCLC -6.65% | NCI-H522 lung 1.99% | A549/ATCC NSCLC 9.1% | COLO 205 colon -49.2%
inactive: 786-0 renal 11%

COc1ccccc1N1CCN(C2=NN=C(c3cccc(Cl)c3)c3ccccc3C2)CC1
active: NCI-H460 lung 1.95% | COLO 205 colon -38.7%
inactive: NCI-H23 lung 31.6% | NCI-H226 lung 57.5% | NCI-H322M lung 37% | HOP-62 NSCLC 34.3% | HOP-92 NSCLC 46.8% | A549/ATCC NSCLC 17.2% | 786-0 renal 27%

CC(=O)Nc1nc2c(s1)C1=CC[C@H]3[C@@H]4CC[C@H](C(C)=O)[C@@]4(C)CC[C@@H]3[C@@]1(C)CC2
inactive: NCI-H23 lung 81.2% | NCI-H226 lung 94.8% | NCI-H322M lung 77.1% | HOP-62 NSCLC 62.8% | NCI-H460 lung 64.4% | HOP-92 NSCLC 105% | A549/ATCC NSCLC 51.7% | 786-0 renal 25% | COLO 205 colon 57%
